# Experimental data published in PubChem BioAssay.
# Several values for one entry are separate records, joined by “and”; a condition that tells them apart may be missing. Equal values may be shown once. Activity calls are given as the source filed them.
# How the values were obtained:
# [1] = binders of probe aFSTL3 on microarray, primary screen, stem cell growth factor project, biochemical, small-molecule microarray, fluorescence 635/667 (AID 1064); details: higher = more signal; small-molecule microarray, probe aFSTL3, fluorescence unless noted;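 also: measures binding of the biotinylated anti-FSTL3 antibody to printed compounds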
# [2] = binders from COS7 lysate, DM2A8 probe, primary screen, torsin A project, cell lysate, small-molecule microarray, fluorescence 635/667 (AID 1065); details: higher = more signal; small-molecule microarray, COS7 cell lysate, probe DM2A8, fluorescence, COS7 lysate expressing mutant human TOR1A unless noted
# [3] = binders of probe aFGF2 on microarray, primary screen, stem cell growth factor project, biochemical, small-molecule microarray, fluorescence 635/667 (AID 1067); details: higher = more signal; small-molecule microarray, probe aFGF2, fluorescence unless noted;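 also: measures binding of biotinylated aFGF2 protein to printed compounds on slides; z-score merges feature fluorescence and signal-to-noise across triplicate slides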
# [4] = binders of probe aFGF10 on microarray, primary screen, stem cell growth factor project, biochemical, small-molecule microarray, fluorescence 635/667 (AID 1071); details: higher = more signal; small-molecule microarray, probe aFGF10, fluorescence unless noted;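 also: score merges 667 nm spot intensity and signal to noise from triplicate slides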
# [5] = target: Neurogenic locus notch homolog protein 2 (Homo sapiens) (UniProt Q04721); assay: Notch2 binders on small-molecule microarrays, primary screen, biochemical, small-molecule microarray, 635 nm fluorescence, stem cell growth factors (AID 1073); details: Notch2 binding, higher = more signal
# [6] = target: Pro-neuregulin-1, membrane-bound isoform (Homo sapiens) (UniProt Q02297); assay: NRG1 binders on small-molecule microarrays, primary screen, psychiatric disease protein project, biochemical, small-molecule microarray, fluorescence 635/667 (AID 1075); details: NRG1 binding, 635 nm fluorescence, higher = more signal;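 also: score combines 667 nm spot fluorescence with signal to noise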
# [7] = system: Neuregulin-1 EGF-like domain; assay: binders of neuregulin-1 EGF-like domain, primary screen, biochemical, small-molecule microarray, 635 nm fluorescence (AID 1081); details: small-molecule microarray binding, higher = more signal;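 also: binding of the protein to compounds printed on small-molecule microarray slides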
# [8] = FRG1 promoter luciferase signal modulators, primary screen, FRG1 inhibition for FSHD, cell-based, C2C12 myotubes, firefly/Renilla luciferase, luminescence (AID 1084); details: higher = more signal, called active from +8 up or from −8 down unless noted
# [9] = binders of probe aFST on microarray, primary screen, stem cell growth factor project, biochemical, small-molecule microarray, fluorescence 635/667 (AID 1086); details: higher = more signal;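 also: score merges 667 nm fluorescence with signal-to-noise of each printed compound spot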
# [10] = binders of probe aHhip on microarray, primary screen, stem cell growth factor project, biochemical, small-molecule microarray, fluorescence 635/667 (AID 1087); details: higher = more signal;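 also: score merges spot fluorescence at 667nm with spot signal to noise ratio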
# [11] = system: PRMT1 (protein arginine N-methyltransferase 1); assay: PRMT1 binders on small-molecule microarrays, primary screen, biochemical, small-molecule microarray, 635 nm fluorescence (AID 1088); details: small-molecule microarray binding, higher = more signal;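 also: binding of Prmt1 protein to compounds spotted on small-molecule microarray slides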
# [12] = yeast growth modulation, basal conditions, primary screen, YJM789 clinical isolate, OD600, 24 h (AID 1089);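 also: growth of clinical yeast isolate S. cerevisiae YJM 789 seeded 1000 cells per well; test concentration not given here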; details: S. cerevisiae YJM789 growth; higher = more signal, called active from +8 up or from −8 down unless noted
# [13] = fission yeast growth modulation, primary screen, strain 972, OD600, 24 h, no modulator (AID 1090);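 also: basal condition with compound alone and no growth modifier present; test concentration not given here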; details: S. pombe 972 growth; higher = more signal, called active from +8 up or from −8 down unless noted
# [14] = S. cerevisiae growth modulation with rapamycin, primary screen, strain BY4716, OD600, 96 h (AID 1091); details: higher = more signal, called active from +8 up or from −8 down unless noted; also: test concentration not given here
# [15] = target: Torsin-1A-interacting protein 2 (Homo sapiens) (UniProt Q8NFQ8); assay: LULL1 binders on small-molecule microarray, primary screen, cell lysate, human LULL1 lysate, 635/667 nm fluorescence (AID 1092); details: hLULL1 lysate binding, 635 nm fluorescence, higher = more signal;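 also: probe is lysate of COS7 cells overexpressing human LULL1; score merges per-feature 667 nm fluorescence with signal-to-noise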
# [16] = E. coli growth modulation, two-sided OD650, primary screen, E. coli filamentation project, strain DRC41, 24 h (AID 1093); details: OD650, 24 h; higher = more signal, called active from +8 up or from −8 down unless noted;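 also: MC1000 strain lacking acrAB efflux and sulA so SOS filamentation is blocked; test concentration not given here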
# [17] = small-molecule microarray binders of probe aLefty2, primary screen, biochemical, biotinylated probe, 635/667 nm fluorescence (AID 1094); details: higher = more signal; small-molecule microarray, probe aLefty2, fluorescence unless noted;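 also: score merges spot fluorescence near 667 nm with spot signal-to-noise ratio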
# [18] = system: Noggin (protein binding on small-molecule microarray); assay: Noggin binders on small-molecule microarray, primary screen, biochemical, 635/667 nm fluorescence (AID 1095); details: 635 nm fluorescence, higher = more signal;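 also: score merges 667 nm feature fluorescence with signal to noise over triplicate slides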
# [19] = target: Neurogenic locus notch homolog protein 3 (Homo sapiens) (UniProt Q9UM47); assay: NOTCH3 binders on small-molecule microarray, primary screen, biochemical, 635/667 nm fluorescence (AID 1096); details: NOTCH3 binding, 635 nm fluorescence, higher = more signal
# [20] = small-molecule microarray binders of probe aEGFR, primary screen, biochemical, biotinylated probe, 635/667 nm fluorescence (AID 1097); details: higher = more signal; small-molecule microarray, probe aEGFR, fluorescence unless noted;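 also: probe is a biotinylated anti-EGFR antibody binding compounds printed on slides; score combines fluorescence near 667 nm and signal to noise of each spot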
# Sequence of Torsin-1A-interacting protein 2 (Homo sapiens) (Q8NFQ8 whole entry, looked up): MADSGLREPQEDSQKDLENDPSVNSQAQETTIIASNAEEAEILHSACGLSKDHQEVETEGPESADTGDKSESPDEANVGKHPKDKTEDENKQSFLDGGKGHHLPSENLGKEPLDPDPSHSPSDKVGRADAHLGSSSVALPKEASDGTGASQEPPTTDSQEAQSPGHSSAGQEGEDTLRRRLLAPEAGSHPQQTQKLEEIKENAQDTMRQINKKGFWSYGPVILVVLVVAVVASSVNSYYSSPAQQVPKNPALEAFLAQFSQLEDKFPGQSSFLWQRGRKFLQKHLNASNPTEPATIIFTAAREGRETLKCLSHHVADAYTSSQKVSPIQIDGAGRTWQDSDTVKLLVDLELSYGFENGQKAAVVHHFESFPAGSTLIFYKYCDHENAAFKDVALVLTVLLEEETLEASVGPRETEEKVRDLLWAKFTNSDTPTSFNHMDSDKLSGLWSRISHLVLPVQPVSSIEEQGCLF
# Sequence of Neurogenic locus notch homolog protein 2 (Homo sapiens) (Q04721 whole entry, looked up, canonical isoform): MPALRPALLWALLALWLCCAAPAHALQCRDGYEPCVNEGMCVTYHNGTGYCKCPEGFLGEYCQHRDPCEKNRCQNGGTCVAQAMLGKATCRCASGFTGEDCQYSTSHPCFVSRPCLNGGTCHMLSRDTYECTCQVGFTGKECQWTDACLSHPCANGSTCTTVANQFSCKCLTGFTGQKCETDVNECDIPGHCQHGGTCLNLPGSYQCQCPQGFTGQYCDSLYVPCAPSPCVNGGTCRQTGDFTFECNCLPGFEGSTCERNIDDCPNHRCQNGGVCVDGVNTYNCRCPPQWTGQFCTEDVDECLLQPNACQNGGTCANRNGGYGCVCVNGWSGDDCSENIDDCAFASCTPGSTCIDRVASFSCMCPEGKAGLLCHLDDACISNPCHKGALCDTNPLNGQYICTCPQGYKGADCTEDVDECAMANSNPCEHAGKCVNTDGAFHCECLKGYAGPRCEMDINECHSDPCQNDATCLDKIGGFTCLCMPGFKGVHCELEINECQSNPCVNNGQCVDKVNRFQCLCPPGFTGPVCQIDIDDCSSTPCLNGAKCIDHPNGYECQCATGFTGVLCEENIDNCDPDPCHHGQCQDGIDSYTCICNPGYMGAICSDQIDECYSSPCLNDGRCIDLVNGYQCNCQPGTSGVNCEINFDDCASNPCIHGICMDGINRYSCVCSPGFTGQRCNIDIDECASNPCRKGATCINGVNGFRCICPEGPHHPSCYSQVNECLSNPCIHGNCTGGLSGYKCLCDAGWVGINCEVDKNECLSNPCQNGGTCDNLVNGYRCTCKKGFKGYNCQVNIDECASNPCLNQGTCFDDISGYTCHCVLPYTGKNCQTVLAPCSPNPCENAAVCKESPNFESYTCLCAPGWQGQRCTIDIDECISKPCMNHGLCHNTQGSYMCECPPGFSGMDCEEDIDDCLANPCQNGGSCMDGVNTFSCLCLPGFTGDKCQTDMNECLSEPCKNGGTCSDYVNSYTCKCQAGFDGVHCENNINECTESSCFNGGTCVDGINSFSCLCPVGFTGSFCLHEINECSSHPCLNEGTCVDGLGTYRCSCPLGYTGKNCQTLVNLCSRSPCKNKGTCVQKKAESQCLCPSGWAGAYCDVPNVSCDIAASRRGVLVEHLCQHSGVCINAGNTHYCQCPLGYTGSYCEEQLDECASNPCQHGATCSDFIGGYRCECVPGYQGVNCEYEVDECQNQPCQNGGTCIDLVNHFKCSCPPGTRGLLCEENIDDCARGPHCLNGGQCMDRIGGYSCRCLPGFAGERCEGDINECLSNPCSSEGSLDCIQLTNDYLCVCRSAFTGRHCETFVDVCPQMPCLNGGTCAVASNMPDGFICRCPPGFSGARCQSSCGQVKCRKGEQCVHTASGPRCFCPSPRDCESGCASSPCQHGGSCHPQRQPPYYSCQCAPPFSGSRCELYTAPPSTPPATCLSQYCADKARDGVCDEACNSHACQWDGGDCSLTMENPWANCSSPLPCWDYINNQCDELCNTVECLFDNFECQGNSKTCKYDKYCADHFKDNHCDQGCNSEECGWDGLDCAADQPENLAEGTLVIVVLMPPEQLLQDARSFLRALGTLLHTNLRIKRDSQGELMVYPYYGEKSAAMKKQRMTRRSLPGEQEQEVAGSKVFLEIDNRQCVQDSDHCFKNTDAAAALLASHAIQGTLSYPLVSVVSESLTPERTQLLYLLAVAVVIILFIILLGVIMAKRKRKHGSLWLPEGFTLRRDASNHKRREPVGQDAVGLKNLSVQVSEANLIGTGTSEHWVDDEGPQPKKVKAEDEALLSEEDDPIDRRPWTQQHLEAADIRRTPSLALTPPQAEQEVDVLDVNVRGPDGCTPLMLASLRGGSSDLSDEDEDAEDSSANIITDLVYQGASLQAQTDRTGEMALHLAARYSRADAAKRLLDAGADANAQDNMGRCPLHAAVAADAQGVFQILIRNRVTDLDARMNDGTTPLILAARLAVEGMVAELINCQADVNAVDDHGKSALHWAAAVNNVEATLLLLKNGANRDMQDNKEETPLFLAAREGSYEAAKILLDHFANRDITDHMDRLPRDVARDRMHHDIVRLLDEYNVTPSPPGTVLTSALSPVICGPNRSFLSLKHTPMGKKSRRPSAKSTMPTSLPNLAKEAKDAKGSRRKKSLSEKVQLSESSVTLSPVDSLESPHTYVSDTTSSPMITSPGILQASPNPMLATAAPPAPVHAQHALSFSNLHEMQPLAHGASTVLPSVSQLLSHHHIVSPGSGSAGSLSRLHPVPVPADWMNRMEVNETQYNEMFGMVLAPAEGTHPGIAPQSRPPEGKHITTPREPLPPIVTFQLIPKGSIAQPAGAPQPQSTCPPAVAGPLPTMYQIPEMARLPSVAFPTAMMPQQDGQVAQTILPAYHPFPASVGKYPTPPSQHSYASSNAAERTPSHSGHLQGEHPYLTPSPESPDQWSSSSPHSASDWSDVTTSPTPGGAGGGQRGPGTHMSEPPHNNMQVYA
# Sequence of Pro-neuregulin-1, membrane-bound isoform (Homo sapiens) (Q02297 whole entry, looked up, the tested form may be a part, canonical isoform): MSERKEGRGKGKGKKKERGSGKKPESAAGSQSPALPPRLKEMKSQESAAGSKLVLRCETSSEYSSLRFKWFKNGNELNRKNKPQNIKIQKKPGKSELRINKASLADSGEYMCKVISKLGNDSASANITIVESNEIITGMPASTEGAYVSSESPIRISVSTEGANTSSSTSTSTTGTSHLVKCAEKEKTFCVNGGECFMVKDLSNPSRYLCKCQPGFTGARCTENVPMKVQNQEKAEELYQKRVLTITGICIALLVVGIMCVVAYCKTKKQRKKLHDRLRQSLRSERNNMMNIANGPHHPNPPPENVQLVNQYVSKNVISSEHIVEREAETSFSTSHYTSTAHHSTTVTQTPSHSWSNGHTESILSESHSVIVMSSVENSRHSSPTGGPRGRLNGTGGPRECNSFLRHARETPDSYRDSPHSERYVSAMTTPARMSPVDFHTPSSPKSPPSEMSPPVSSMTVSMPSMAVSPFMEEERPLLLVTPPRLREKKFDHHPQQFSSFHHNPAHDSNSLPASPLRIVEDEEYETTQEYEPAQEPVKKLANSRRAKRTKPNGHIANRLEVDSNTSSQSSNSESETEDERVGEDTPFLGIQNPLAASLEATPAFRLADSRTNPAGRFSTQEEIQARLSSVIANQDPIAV
Compound,composite z-score [1],composite z-score [2],composite z-score [3],composite z-score [4],composite z-score [5],composite z-score [6],composite z-score [7],z-score [8],composite z-score [9],composite z-score [10],composite z-score [11],z-score [12],z-score [13],z-score [14],composite z-score [15],z-score [16],composite z-score [17],composite z-score [18],composite z-score [19],composite z-score [20]
C[C@@H]1OC=C2[C@@H](O)[C@H]3O[C@H]3C(=O)[C@]23[C@H]1[C@H]1C2=C([C@@H](O)[C@H]4O[C@H]4C2=O)[C@@H]3O[C@@H]1C,-0.532,0.0437,-0.169,-0.0391,0.121,-0.854,-0.372,-0.165 (inactive),-0.192,0.0274,-0.259,-0.676 (inactive),0.585 (inactive),0.0254 (inactive),-0.957,-0.101 (inactive),-0.101,0.195,-0.186,-0.0689
C=C(CC1(C(C)NP(=O)(c2ccccc2)c2ccccc2)CC1)c1ccccc1 (stereo not given),0.21,-0.954,0.208,0.851,1.01,1.16,0.714,-3.03 (inactive),0.881,0.113,0.144,-1.47 (inactive),-5.37 (inactive),-3 (inactive),3.44,-0.74 (inactive),-0.119,-0.344,0.673,-0.135
C[C@@H]1Cc2c(cnc3c2CN(C)CC3)CO1,-0.0578,0.442,-0.105,0.0502,-0.163,-0.93,-0.206,-0.989 (inactive),0.0686,0.312,-0.377,-0.0303 (inactive),-0.591 (inactive),-0.582 (inactive),-0.0214,0.262 (inactive),-0.153,0.603,-0.78,0.0255
CCCc1cc2c(n1Cc1ccco1)C(C)C1CN(C(=O)c3ccccc3)C(C)(C(=O)OC)C21 (stereo not given),1.03,1.05,0.13,0.657,1.66,1.35,1.09,0.301 (inactive),0.802,1.05,0.254,-0.0941 (inactive),-0.154 (inactive),0.444 (inactive),2.03,-0.773 (inactive),0.849,0.025,1.09,0.337
COC(=O)C1(C)C=C2C(=C(C)C(=O)C2C)CN1 (stereo not given),1.28,-0.297,-0.0627,-0.195,-0.483,0.367,1.55,3.71 (inactive),0.706,0.107,-0.289,0.957 (inactive),0.437 (inactive),1.14 (inactive),-0.132,-1.5 (inactive),-0.0175,-1,-1.2,-0.139
CCCc1cc2c(n1CCO)C(C)C1CN(C(=O)c3ccccc3)C(C)(C(=O)OC)C21 (stereo not given),1.44,1.73,0.374,0.0514,1.66,1.21,1.14,2.02 (inactive),1.44,0.593,-0.147,-0.28 (inactive),1.08 (inactive),0.158 (inactive),2.94,-0.0807 (inactive),0.851,-0.562,0.386,0.427
CC1N(P(=O)(c2ccccc2)c2ccccc2)CC(O)(c2ccccc2)CC12CC2 (stereo not given),0.401 and 0.0381,-1.21 and -0.157,0.0161 and 0.221,0.309 and 0.352,0.621 and 1.54,2 and 1.82,1.41 and 0.526,2.45 (inactive) and -0.78 (inactive),-0.0551 and 1.02,0.238 and 0.535,0.453 and -1.07,0.401 (inactive) and -2.96 (inactive),0.614 (inactive) and -1.46 (inactive),0.973 (inactive) and 0.0418 (inactive),3.87 and 3.05,-0.476 (inactive) and -0.172 (inactive),0.084 and 0.644,-1.15 and -1.06,-1.14 and -0.154,-0.0565 and 0.174
COC(=O)[C@H]1C(=O)c2ccccc2O[C@@](C(=O)OC)(c2ccccc2)[C@@H]1c1ccccc1,-0.384,-0.262,-0.149,0.179,0.343,-0.454,-1.02,-0.748 (inactive),-0.204,-0.134,-1.47,-0.644 (inactive),-1.77 (inactive),0.225 (inactive),-0.565,0.161 (inactive),-0.159,-0.054,-1.01,-0.0093
COC(=O)[C@H]1[C@H](c2ccccc2)C(=O)[C@]2(O)c3ccccc3O[C@@]12c1ccccc1,-0.521,0.824,-0.0894,0.273,0.472,0.113,0.348,-2.68 (inactive),-0.12,-0.236,-0.371,-1.36 (inactive),-0.83 (inactive),-0.713 (inactive),0.582,0.0043 (inactive),-0.267,0.372,0.667,-0.12
CN1CCc2nc(CO)c(CO)cc2C1,-0.304,0.267,-0.0982,0.401,0.528,0.0016,0.611,0.294 (inactive),0.242,0.0881,-0.121,0.909 (inactive),0.772 (inactive),1.47 (inactive),0.277,0.077 (inactive),-0.0912,0.543,0.765,0.0668
